Experimental findings from PubChem BioAssay (NCATS) are described below.

Experiment [1] is described as follows: qHTS Assay for Lipid Storage Modulators (AID 1519; calls by dose curve). Particulars: Drosophila S3 cells, BODIPY lipid droplet/cell ratio, laser cytometry, cells loaded with oleic acid. The method in brief: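 Cells seeded at 5,000 per well were treated with compounds over a concentration series and loaded with oleic acid (400 uM, as added). Lipid droplet fluorescence (488 nm excitation, 500-530 nm channel) was read by laser-scanning cytometry and normalized to 20 uM Triacsin C.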
For orientation: In qHTS, concentration-response curves come from the screen itself.

The nature of experiment [2]: AP1 Signaling Pathway (AID 357; active = well fitted curve in either direction with a large enough effect, not every such curve was filed as active;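 also: ME-180 reporter cells stimulated with EGF at its EC50 level; % is scaled to controls: 0 for no effect and ±100 for the full control effect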). The conditions noted are these: ME-180 AP-1-bla reporter, EGF-induced, beta-lactamase ratio, 5 h; at 7.69 µM (top of the series) unless noted. The method in brief:
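A ratiometric CCF4 readout (405 nm excitation; 460 and 530 nm emission) quantified AP-1-driven beta-lactamase in ME-180 cells after 5 h with compound and EC50 EGF; AC50 values were derived for activators and inhibitors.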

For experiment [3], the target named is Cytochrome P450 1A2 (Homo sapiens) (UniProt P05177). Briefly: p450-cyp1a2 (AID 410; calls by dose curve; also: potency is read from the fitted curve at half-maximal effect;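 as to activity change, negative = inhibition: -100% = full effect of reference inhibitor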). Particulars: recombinant CYP1A2, luciferin-ME demethylation, luminescence; series mostly up to 57 µM. Summed up: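 Luminescent readout of luciferin formed from Luciferin-ME by human CYP1A2; data normalized against complete inhibition by 57 uM furafylline. Enzyme 20nM, substrate 100uM at Km, 100mM KPO4 buffer, 60 min reaction at room temperature.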

A short description of experiment [4]: NFAT Signaling Pathway (AID 444; active = well fitted curve in either direction with a large enough effect, not every such curve was filed as active;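 also: carbachol stimulus at about its EC50 of 1 µM final; % is scaled to controls: 0 for no effect and ±100 for the full control effect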). The conditions noted are these: Jurkat NFAT-bla M1, carbachol, beta-lactamase ratio, 5 h; at 7.69 µM (top of the series) unless noted. Summed up: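 Read-out: CCF4 FRET ratio (460 nm/530 nm) after 1 h RT dye loading, used for %activity and AC50 from titration series. Cells: Jurkat NFAT-β-lactamase/M1 line, treated with compound plus 1 uM carbachol for 5 h, 37 °C.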

Experiment [5] in a line: Stat Signaling Pathway (AID 446; active = well fitted curve in either direction with a large enough effect, not every such curve was filed as active;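 also: ME-180 cervical cancer cells given 40 pM IL-6 alongside compound; SIE-controlled beta-lactamase reporter measured as 460/530 nm FRET emission ratio; % is scaled to controls: 0 for no effect and ±100 for the full control effect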). Particulars: ME-180 (cervical carcinoma) SIE beta-lactamase reporter, IL-6 stimulated, 5 h; at 7.69 µM (top of the series) unless noted. Summed up:
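ME-180 SIE-bla cells; overnight plating; cpd + IL-6 40 pM, 5 h, 37 C; LiveBLAzer 2.5 h RT; 460/530 nm emission ratio. Normalized to 300 pM IL-6 and 125 nM JAK inhibitor controls.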

In experiment [6] the target is Glucocorticoid receptor (Homo sapiens) (UniProt P04150). Briefly: GR-GFP Redistribution (AID 450;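 active = compounds whose dose series gives a full or clear partial fitted curve of increased nuclear translocation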; also: potency is read from the fitted curve at half-maximal effect). Particulars: U2OS GR-GFP nuclear translocation, laser cytometry, 2 h.
For experiment [7] the target is unchanged. Briefly: GR-EFC Redistribution (AID 451; calls by dose curve; also: potency is read from the fitted curve at half-maximal effect). Particulars: CHO-K1 GR-EFC translocation, beta-gal luminescence, 2 h. The method in brief: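 Translocation of GR-ED fusion to nuclear EA restores b-gal, read by luminescence after 1 h room-temperature detection. Engineered CHO-K1 biosensor cells, 1,000/well, exposed 2 h at 37 C to titrations up to 46 uM final.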

For experiment [8], the target named is Mitogen-activated protein kinase 10 (Mus musculus) (UniProt Q61831). Briefly: JNK3 AlphaScreen Assay (AID 530; active = well fitted curve in either direction with a large enough effect, not every such curve was filed as active;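 also: kinase came from lysate of stimulated human HepG2 cells; signal reports phosphorylation of biotinylated GST-cJun 1-79 at Ser73 with 10 µM ATP; % is scaled to controls: 0 for no effect and ±100 for the full control effect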). Particulars: JNK3 lysate, c-Jun phosphorylation; series mostly up to 57.1 µM. Summed up:
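Compound titrations were preincubated 15 minutes at room temperature with substrate, antibody and pre-activated JNK3-containing HepG2 lysate. Reactions were started with 10 uM ATP and stopped with EDTA-containing bead buffer for AlphaScreen detection.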
In general terms: Bead proximity is the source of the signal in Alpha formats.

Experiment [9] addresses 3',5'-cyclic-AMP phosphodiesterase 4B (Homo sapiens) (UniProt Q07343). Briefly: qHTS Assay for Inhibitors of PDE-IV (AID 607; active = well fitted activation curve with a large enough effect in the main read-out, with a control signal flat, not every such curve was filed as active; also: % of control where 0% means no effect). The conditions noted are these: HEK293 ACTOne CNG channel cells, membrane potential fluorescence; series mostly up to 22.9 µM. The method in brief:
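ACTOne HEK293 cells carry a modified cAMP-gated CNG channel and express endogenous PDE4; plated 1000 cells/well, compounds up to 22.9 uM final. Membrane-potential dye fluorescence (ex 535/em 590) was read; parental cells received 10 uM forskolin + 100 uM RO 20-1724.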

Experiment [10] deals with Guanine nucleotide-binding protein G(i) subunit alpha-1 (Homo sapiens) (UniProt P63096). Briefly: qHTS Assay for Inhibitors of RGS12 GoLoco Motif Activity (Green Fluorophore) (AID 879).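 Also: 0% = labeled peptide with Gαi1 and full inhibition = labeled peptide alone without protein; negative values mean loss of peptide binding seen as reduced polarization.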 Particulars: Galphai1/FITC-RGS12 GoLoco peptide, fluorescence polarization; series mostly up to 57.1 µM. Summed up:
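Fluorescence polarization assay: 50 nM Gαi1 with 10 nM FITC-labeled RGS12 GoLoco peptide in 10 mM Tris pH 7.5, 150 mM NaCl, 0.1 mM GDP, 0.05% NP40, 10 min at room temperature with compound.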

Experiment [11] deals with Pyruvate kinase (Leishmania mexicana) (UniProt Q27686). Briefly: qHTS Validation Assay for Inhibitors of Leishmania Mexicana Pyruvate Kinase (AID 945).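 Also: 0% = DMSO only neutral control wells.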 Particulars: purified L. mexicana pyruvate kinase, enzyme activity, E451W mutant enzyme; series mostly up to 57.5 µM. The method in brief:
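Substrate mix (0.5 mM PEP, 0.1 mM ADP, 7 mM MgCl2, 50 mM KCl, pH 7.2 imidazole) received compound by pin tool, then 0.2 nM LmPYK E451W. After 1 h at room temperature, PKLight was added and luminescence measured.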

For experiment [12], the target named is Pyruvate kinase PKM (Homo sapiens) (UniProt P14618). Briefly: qHTS Assay for Activators of Human Muscle Pyruvate Kinase (AID 954; active = well fitted curve in the direction sought with a large enough effect, not every such curve was filed as active;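 also: 0% = uninhibited enzyme and -100% = no enzyme or full thiadiazolimine inhibition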). The conditions noted are these: purified human muscle pyruvate kinase, luciferase-coupled luminescence, 1 h; series mostly up to 57.5 µM. The method in brief:
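Luminescence from a luciferase ATP-detection/stop reagent reported PKM2 activity. Reactions contained 0.1 nM purified human enzyme, 0.5 mM PEP, 0.1 mM ADP and 7 mM MgCl2 at pH 7.2, run 1 h at RT.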

The target of experiment [13] is alpha-glucosidase (Oryza sativa, rice) (UniProt Q653V4). Briefly: Counterscreen for Glucocerebrosidase Inhibitors: qHTS Assay for Rice alpha-Glucosidase at pH 5.0 (AID 997).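 Also: 0% = full activity with enzyme and -100% = basal without enzyme.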 Particulars: rice alpha-glucosidase enzyme activity; series mostly up to 76.9 µM. Summed up:
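Rice alpha-glucosidase (4 nM final) with 400 uM 4-methylumbelliferyl-alpha-D-glucopyranoside in citrate buffer pH 5.0, 20 min at room temperature, stopped at pH 10; fluorescence 365/440 nm, compounds 0.7 nM–77 uM, AC50 from Hill fits.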
A general note: The purpose of a counterscreen is to sort out artefacts and off-target activity.

The target in experiment [14] is Ubiquitin carboxyl-terminal hydrolase 1 (Homo sapiens) (UniProt O94782). Briefly: Inhibitors of USP1/UAF1: Pilot qHTS (AID 504865).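 Also: rhodamine fluorescence freed from ubiquitin-rhodamine substrate followed over time; top concentration of the series differs between compounds; % is scaled to controls: 0 for no effect and ±100 for the full control effect; nearly all actives have a fitted effect of over 35% in size.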 Particulars: purified USP1/UAF1, Ub-rhodamine cleavage fluorescence; series mostly up to 54.9 µM. The method in brief: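 1nM USP1/UAF1 + cpd, 15 min RT; start w/ Ub-Rho 150nM final; kinetic FL 480/540 nm, 6 reads q60 s. Buffer 50mM HEPES pH 7.8, 0.5mM EDTA, 1mM TCEP, 0.01% Tween-20, 0.1 mg/ml BSA.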

Experiment [15] addresses ATP-dependent 6-phosphofructokinase (Trypanosoma brucei brucei) (UniProt O15648). Briefly: qHTS Assay to Find Inhibitors of T. brucei phosphofructokinase: hit validation (AID 492961). Particulars: T. brucei PFK, ADP-Glo luminescence; series mostly up to 24.3 µM. The method in brief: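 In this biochemical qHTS validation, titrated compounds were tested against 1.25 nM PFK with 0.1 mM ATP and 0.5 mM F6P. Percent activity came from controls lacking or containing enzyme.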

The target in experiment [16] is Luciferin 4-monooxygenase (Photinus pyralis) (UniProt P08659). Briefly: Biochemical firefly luciferase enzyme assay for NPC (AID 624030).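 Also: purified P. pyralis luciferase at 10 nM with luciferin and ATP substrate; 0% = DMSO and -100% = full luciferase inhibition by PTC124 control; nearly all actives have a fitted effect of over 70% in size.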 Particulars: purified P. pyralis luciferase, luminescence, 5 min; series mostly up to 58.6 µM. Summed up: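 Direct inhibition of firefly luciferase enzyme (10 nM final, 50 mM Tris Acetate) assessed by luminescence within 5 minutes. Percent activity scaled between DMSO and PTC124 positive control, with concentration-effect curves classified by fit quality and response.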

Experiment [17] can be described thus: qHTS profiling for inhibitors of Plasmodium falciparum proliferation (AID 504749).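 Also: 0% = DMSO vehicle and full inhibition = artemisinin control; nearly all actives have a fitted effect of over 60% in size.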 Particulars: P. falciparum in erythrocytes, SYBR Green DNA, 72 h, at 28.7 µM (top of the series). Summed up:
(§1)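 Infected RBCs, 0.3% parasitemia/2.5% Hct final; cpd 72 h, 37 C, 5% CO2; lysis buffer with saponin/triton/SYBR Green I, o/n RT dark; FI 485/535; norm. to artemisinin (0.29 uM) and DMSO.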

In a further experiment the test system is AS120. Described as above. The conditions noted are these: P. falciparum in erythrocytes, SYBR Green DNA, 72 h; series mostly up to 28.7 µM. Summed up:
as §1

For another experiment, the system named is CP238. The experiment is described as above. Particulars: P. falciparum in erythrocytes, SYBR Green DNA, 72 h; series mostly up to 12.8 µM. The method in brief:
as §1

For the next experiment, the system named is FAB9. The experiment is described as above. The conditions noted are these: P. falciparum in erythrocytes, SYBR Green DNA, 72 h; series mostly up to 12.8 µM. The method in brief: as §1
The mark [18] stands for this setting: measured here: cell count channel max response.
[19] abbreviates: measured here: lipid channel max response.

Structures are written as SMILES. Where “and” joins values, the source holds several entries; their conditions need not be identical. Equal entries are not always repeated. Results filed as inconclusive are left out. Calls of active or inactive are those of the source. Unless noted, calls follow the shape of the dose curve; as a rule, active = well fitted curve in the direction sought with a large enough effect; inconclusive = small, poorly fitted or top-dose-only effect, or another doubt; inactive = no such curve, though single readings can be large; an effect the other way counts as inactive or inconclusive.

Chain of Glucocorticoid receptor (Homo sapiens) (P04150 whole entry, looked up, the tested form may be a part): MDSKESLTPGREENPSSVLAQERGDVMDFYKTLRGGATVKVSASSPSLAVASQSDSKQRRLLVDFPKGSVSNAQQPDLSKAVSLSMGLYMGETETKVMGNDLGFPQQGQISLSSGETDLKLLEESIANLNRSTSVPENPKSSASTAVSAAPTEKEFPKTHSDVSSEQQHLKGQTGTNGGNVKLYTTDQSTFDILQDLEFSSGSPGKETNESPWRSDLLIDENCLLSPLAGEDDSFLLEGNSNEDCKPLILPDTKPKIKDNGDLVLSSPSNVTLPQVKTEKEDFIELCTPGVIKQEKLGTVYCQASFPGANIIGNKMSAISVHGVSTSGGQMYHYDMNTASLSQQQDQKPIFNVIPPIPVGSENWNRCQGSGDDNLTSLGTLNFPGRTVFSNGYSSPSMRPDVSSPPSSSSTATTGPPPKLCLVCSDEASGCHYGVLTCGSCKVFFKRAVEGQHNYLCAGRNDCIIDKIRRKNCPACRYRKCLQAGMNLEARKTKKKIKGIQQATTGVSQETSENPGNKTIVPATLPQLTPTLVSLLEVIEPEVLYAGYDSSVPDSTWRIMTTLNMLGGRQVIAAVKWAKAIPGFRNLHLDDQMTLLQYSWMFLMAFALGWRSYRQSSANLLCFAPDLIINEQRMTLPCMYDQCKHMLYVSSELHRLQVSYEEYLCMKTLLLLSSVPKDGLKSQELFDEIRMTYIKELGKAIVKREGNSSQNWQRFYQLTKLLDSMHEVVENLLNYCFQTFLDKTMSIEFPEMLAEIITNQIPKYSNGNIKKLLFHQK
Chain of 3',5'-cyclic-AMP phosphodiesterase 4B (Homo sapiens) (Q07343 whole entry, looked up): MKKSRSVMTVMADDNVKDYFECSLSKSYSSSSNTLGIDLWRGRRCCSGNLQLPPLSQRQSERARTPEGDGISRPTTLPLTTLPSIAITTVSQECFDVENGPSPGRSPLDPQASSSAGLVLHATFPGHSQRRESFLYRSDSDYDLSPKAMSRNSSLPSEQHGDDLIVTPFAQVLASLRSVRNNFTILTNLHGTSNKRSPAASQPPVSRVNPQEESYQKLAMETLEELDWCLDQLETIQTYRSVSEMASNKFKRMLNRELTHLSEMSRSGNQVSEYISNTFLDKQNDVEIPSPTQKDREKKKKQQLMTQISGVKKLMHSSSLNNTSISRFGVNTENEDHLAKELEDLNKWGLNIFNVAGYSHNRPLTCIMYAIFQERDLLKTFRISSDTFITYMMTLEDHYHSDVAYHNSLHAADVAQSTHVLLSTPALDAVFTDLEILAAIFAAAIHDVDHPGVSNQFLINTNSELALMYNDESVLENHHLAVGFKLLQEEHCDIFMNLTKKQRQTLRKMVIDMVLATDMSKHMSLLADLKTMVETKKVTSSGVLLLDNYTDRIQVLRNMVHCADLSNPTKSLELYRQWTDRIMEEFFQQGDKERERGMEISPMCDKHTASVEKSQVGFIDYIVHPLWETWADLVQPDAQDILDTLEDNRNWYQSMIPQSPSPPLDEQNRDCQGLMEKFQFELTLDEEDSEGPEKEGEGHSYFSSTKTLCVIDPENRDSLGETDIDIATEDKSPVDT
Chain of Cytochrome P450 1A2 (Homo sapiens) (P05177 whole entry, looked up): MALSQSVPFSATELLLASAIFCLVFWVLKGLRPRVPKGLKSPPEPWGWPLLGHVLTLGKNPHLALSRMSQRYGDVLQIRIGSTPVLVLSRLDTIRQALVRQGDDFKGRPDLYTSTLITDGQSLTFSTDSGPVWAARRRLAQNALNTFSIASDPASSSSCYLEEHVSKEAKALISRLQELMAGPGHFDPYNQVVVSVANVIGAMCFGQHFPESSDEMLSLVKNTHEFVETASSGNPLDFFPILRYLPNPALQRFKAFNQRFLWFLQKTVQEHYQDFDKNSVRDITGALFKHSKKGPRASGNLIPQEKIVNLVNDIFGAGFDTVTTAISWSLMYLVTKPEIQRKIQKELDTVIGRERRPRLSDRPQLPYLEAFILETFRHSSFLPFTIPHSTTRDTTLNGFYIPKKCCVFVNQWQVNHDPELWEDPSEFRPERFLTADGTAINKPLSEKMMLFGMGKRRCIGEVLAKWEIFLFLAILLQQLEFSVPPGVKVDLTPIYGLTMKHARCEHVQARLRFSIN
Chain of Ubiquitin carboxyl-terminal hydrolase 1 (Homo sapiens) (O94782 whole entry, looked up): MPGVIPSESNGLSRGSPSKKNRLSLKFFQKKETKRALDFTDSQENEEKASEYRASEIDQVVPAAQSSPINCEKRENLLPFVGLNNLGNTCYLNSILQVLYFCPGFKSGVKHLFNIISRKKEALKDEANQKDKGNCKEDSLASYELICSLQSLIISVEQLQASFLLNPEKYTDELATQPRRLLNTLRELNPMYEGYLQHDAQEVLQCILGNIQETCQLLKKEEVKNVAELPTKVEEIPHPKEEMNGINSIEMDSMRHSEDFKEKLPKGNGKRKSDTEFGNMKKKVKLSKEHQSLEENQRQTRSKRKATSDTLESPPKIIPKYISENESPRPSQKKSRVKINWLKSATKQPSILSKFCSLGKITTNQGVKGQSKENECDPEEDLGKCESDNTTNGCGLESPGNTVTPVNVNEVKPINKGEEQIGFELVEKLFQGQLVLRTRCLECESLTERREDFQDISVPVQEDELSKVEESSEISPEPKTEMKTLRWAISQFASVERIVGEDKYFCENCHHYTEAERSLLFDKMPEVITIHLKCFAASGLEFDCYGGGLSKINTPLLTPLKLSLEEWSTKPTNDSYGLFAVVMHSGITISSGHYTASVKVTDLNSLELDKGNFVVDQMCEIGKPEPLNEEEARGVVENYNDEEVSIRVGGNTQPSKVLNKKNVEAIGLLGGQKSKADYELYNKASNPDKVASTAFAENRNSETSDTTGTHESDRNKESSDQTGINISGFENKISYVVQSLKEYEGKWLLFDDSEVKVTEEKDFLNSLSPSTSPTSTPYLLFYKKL
Chain of Pyruvate kinase (Leishmania mexicana) (Q27686 2-499 E452W): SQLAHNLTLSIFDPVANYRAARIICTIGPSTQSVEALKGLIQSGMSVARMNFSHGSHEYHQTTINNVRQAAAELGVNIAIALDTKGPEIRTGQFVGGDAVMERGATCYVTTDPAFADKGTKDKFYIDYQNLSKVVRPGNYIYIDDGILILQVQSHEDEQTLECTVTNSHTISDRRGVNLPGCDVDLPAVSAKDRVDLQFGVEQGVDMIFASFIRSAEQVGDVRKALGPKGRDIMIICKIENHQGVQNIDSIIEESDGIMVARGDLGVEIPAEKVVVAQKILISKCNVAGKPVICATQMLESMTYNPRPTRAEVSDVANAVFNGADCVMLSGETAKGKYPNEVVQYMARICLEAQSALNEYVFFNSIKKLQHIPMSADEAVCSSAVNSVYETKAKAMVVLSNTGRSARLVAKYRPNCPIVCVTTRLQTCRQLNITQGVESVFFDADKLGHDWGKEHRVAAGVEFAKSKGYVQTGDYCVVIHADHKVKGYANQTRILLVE
Chain of Guanine nucleotide-binding protein G(i) subunit alpha-1 (Homo sapiens) (P63096 whole entry, looked up): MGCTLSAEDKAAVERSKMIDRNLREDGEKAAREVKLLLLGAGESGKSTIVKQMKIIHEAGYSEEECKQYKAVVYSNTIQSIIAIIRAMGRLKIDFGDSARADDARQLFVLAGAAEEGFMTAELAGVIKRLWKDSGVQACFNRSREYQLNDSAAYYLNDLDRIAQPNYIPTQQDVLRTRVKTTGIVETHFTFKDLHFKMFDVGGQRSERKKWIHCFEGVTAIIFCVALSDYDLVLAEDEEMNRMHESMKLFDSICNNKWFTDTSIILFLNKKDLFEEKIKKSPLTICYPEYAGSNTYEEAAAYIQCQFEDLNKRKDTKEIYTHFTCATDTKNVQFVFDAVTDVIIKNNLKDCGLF
Chain of Luciferin 4-monooxygenase (Photinus pyralis) (P08659 whole entry, looked up): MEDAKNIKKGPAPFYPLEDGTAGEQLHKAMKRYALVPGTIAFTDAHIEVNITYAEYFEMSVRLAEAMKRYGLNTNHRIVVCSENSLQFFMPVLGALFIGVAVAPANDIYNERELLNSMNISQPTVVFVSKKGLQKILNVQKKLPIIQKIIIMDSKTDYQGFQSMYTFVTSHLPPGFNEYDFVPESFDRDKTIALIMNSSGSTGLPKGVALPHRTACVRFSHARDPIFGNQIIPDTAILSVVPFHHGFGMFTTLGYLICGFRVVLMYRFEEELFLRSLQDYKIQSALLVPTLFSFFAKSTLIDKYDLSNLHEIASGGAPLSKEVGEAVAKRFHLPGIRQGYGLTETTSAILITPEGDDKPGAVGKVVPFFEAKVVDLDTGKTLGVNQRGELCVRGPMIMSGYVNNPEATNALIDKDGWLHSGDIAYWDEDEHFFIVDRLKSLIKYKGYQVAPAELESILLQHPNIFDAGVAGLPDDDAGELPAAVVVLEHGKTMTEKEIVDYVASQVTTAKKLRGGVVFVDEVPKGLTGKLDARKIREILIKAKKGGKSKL
Chain of Pyruvate kinase PKM (Homo sapiens) (P14618 whole entry, looked up): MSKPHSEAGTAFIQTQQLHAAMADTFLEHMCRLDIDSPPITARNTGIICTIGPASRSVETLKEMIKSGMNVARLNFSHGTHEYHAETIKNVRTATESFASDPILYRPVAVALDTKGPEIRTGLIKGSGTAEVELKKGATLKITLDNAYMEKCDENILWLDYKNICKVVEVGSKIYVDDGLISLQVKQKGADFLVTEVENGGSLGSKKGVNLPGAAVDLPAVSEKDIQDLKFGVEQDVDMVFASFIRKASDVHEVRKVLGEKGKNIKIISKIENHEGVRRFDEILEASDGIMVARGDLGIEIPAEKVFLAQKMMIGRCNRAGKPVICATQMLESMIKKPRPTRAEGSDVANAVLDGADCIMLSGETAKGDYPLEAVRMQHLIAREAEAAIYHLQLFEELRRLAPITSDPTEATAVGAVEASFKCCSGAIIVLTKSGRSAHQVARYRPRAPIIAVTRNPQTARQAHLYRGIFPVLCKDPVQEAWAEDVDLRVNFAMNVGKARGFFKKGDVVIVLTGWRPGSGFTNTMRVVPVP

As for `Nc1ccccc1C(=O)CC(N)C(=O)O` (configuration not stated), the activity change, negative = inhibition in experiment [1] (at 57.5 µM (top of the series)) was 9.57% (inactive) and 2.83% (inactive). Further, the max response was 10.9% and 14.4% in experiment [1] (setting [18]); 21.6% and 17.6% in [1] (setting [19]).
`C[C@@](N)(Cc1ccc(O)cc1)C(=O)O`: the activity change, negative = inhibition in experiment [2] was -8.05% [at 38 µM] (inactive) and -6.78% [at 38 µM] (inactive); in experiment [4], -13% [at 38 µM] (inactive) and 8.58% [at 38 µM] (inactive); in [1] (at 57.5 µM (top of the series)), 1.23% (inactive). The Potency result in experiment [3], in experiment [8], in experiment [9], in [10] and in experiment [14] was “inactive” throughout. Further, in experiment [5], the activity, negative = inhibition was 3.69% [at 38 µM] (inactive). The Potency in experiment [6] and in [7] was > 46 µM (inactive) each time. The compound was classed as inactive in experiment [11], in experiment [12] and in experiment [13]. The max response in experiment [1] (setting [18]) came to 15.7%; in experiment [1] (setting [19]), 18.3%.
Take `C[C@H]1NC(=O)NC1=O`: the activity change, negative = inhibition is 18% [at 17.2 µM] (inactive) and -9.42% [at 17.2 µM] (inactive) in [2]; -10.2% [at 17.2 µM] (inactive) and -1.97% [at 17.2 µM] (inactive) in [4]; -0.728% (inactive) in experiment [1] (at 25.7 µM (top of the series)). Also, the Potency entry in experiment [3], in experiment [8], in experiment [9] and in experiment [14] was “inactive” each time. The activity, negative = inhibition in [5] was -29.7% [at 17.2 µM] (inactive) and -2.24% [at 17.2 µM] (inactive). Moreover, the Potency in [6] and in [7] was > 20.6 µM (inactive) throughout. Further, the max response in experiment [1] (setting [18]) is -2.21%; in [1] (setting [19]), -1.48%.
For the compound `CC1(C)Oc2ccc(C#N)cc2[C@H](N2CCCC2=O)[C@H]1O`, the Potency in experiment [3] was 10 µM (active); in [6], > 46 µM (inactive); in experiment [7] it was > 46 µM (inactive). Moreover, the Potency entry (in experiment [8]; in experiment [9]; in experiment [14]; in the experiment on AS120; in the experiment on CP238; in the experiment on FAB9) was “inactive” each time. Besides, the activity change, negative = inhibition in experiment [1] (at 57.5 µM (top of the series)) is 0.0468% (inactive) and 5.32% (inactive). Further, the max response in [1] (setting [18]) was 5.79% and -0.997%; in [1] (setting [19]), 6.51% and -0.942%. The compound was called inactive in experiment [15] and in experiment [16]. The activity, negative = inhibition in experiment [17] (parasite line A) was 10.2% (inactive); in experiment [17] (parasite line B) it was 9.46% (inactive).
